According to PubChem BioAssay (EPA / NIEHS):
Results filed as inconclusive are left out. The source made the active and inactive calls. How the source made its calls: active means hit-call score of the fitted dose curve at least 0.9, where 1 is the maximum; inconclusive means response in the unintended direction; inactive means score below 0.9.

Each molecule was assayed against Estrogen receptor (Homo sapiens) + Estrogen receptor beta (Homo sapiens) (UniProt P03372+Q92731) (assay: OT_ER_ERaERb_0480: Odyssey Thera (OT) 8-hour HEK293T Protein-Complementation Assay for Estrogen Receptor-alpha/-beta Heterodimer (AID 2283352)).
Description: OT_ER_ERaERb_0480 is a cell-based assay that uses HEK293T, a human kidney cell line, with measurements taken at 8 hours after chemical dosing in a 384-well plate.OT_ER_ERaERb_0480 is one of one assay component(s) measured or calculated from the OT_ER_ERaERb_0480 assay. It is designed to make measurements of protein fragment complementation, a form of binding reporter, as detected with fluorescence intensity signals by Protein-fragment Complementation technology.Data from the assay component OT_ER_ERaERb_0480 was analyzed into 1 assay endpoint. This assay endpoint, OT_ER_ERaERb_0480, was analyzed in the positive analysis fitting direction relative to DMSO as the negative control and baseline of activity. Using a type of binding reporter, measures of receptor for gain-of-signal activity can be used to understand the binding at the pathway-level as they relate to the gene ESR1 and ESR2. Furthermore, this assay endpoint can be referred to as a primary readout, because the performed assay has only produced 1 assay endpoint. To generalize the intended target to other relatable targets, this assay endpoint is annotated to the nuclear receptor intended target family, where the subfamily is steroidal.
Protein-fragment complementation assay, or PCA, is a method for the identification and quantification of protein-protein interactions. In the PCA, the proteins of interest ("bait" and "prey") are each covalently linked to fragments of a third protein (e.g. DHFR, which acts as a "reporter"). Interaction between the bait and the prey proteins brings the fragments of the reporter protein in close proximity to allow them to form a functional reporter protein whose activity can be measured. […] Fluorescent signal in the basal state of the assay is very low and is primarily punctuate and cytoplasmic. Modulation of this assay is quantified as an increase in mean fluorescence intensity in the nucleus (for agonists) or in the nucleus and cytoplasm (antagonists) relative to vehicle controls, and can be quantified on a high content imaging device or a laser scanning cytometer. The latter instrument is favored for this assay because of the rapid mode of data acquisition, the ability to acquire data from the entire cell population in a well (as opposed to a fraction of the well on the high content devices) and the larger dynamic range typically achieved with this instrument. To assess sensitivity of the ER alpha/ER beta LBD assay to ligand, cells were treated with the ER agonist 17- beta-estradiol (E2) in 10-point concentration- response format for 8 hours and monitored response on a laser scanning plate cytometer (Acumen eX3; TTP Lab Tech).

Estrogen receptor (Homo sapiens) + Estrogen receptor beta (Homo sapiens), sequence (P03372 whole entry, looked up, the tested form may be a part): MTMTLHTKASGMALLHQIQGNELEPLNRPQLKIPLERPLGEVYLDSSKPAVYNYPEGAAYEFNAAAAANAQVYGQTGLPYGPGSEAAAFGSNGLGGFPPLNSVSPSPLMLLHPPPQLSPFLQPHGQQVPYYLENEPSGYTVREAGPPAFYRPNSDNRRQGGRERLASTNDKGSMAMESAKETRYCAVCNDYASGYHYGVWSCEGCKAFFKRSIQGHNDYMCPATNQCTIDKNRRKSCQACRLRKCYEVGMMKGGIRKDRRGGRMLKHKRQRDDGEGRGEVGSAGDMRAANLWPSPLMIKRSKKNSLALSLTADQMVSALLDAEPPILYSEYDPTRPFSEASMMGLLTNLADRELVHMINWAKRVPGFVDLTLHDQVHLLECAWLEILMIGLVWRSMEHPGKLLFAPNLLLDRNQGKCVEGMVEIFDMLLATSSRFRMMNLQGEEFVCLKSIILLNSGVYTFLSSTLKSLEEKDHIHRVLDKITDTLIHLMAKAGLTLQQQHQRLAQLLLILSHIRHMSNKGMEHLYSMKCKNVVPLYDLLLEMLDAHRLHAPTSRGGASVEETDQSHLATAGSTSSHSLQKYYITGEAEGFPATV
Estrogen receptor (Homo sapiens) + Estrogen receptor beta (Homo sapiens), sequence (Q92731 whole entry, looked up, the tested form may be a part): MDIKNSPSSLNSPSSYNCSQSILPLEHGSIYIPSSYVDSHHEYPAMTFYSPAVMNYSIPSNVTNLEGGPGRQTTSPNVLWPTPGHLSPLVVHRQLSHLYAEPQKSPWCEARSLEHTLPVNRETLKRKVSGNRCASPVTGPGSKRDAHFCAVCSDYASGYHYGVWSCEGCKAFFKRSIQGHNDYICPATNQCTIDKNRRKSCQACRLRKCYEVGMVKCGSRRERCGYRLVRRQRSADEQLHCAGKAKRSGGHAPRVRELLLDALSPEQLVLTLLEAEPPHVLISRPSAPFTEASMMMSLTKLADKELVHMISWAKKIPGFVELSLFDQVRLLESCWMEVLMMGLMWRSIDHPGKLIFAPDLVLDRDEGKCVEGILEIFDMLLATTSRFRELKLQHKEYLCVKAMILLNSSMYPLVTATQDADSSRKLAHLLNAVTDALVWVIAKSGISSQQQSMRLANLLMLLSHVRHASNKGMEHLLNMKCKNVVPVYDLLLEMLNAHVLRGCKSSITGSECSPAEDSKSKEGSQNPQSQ

Q: Which outcome does the source give for `CCCCOCCOCCO` here?
A: inactive

Q: Which outcome does the source give for `CC(CCO)CC(C)(C)C` (stereo not given) here?
A: inactive

Q: With `CCCCCCCCCCCCS` as the molecule, how does the outcome read?
A: inactive

Q: `[Na+]` was tested. Which outcome did it give?
A: inactive

Q: With `CCCCN(CCCC)CCCCCCN(CCCC)CCCC` as the molecule, how does the outcome read?
A: inactive

Q: `c1ccc(OCCOc2ccccc2)cc1` was tested. Which outcome did it give?
A: inactive

Q: For `CCCCCCCCOC(=O)c1ccc(O)cc1`, which AC50 is on record?
A: 10.1 µM (active)

Q: With `CCCCCCOc1ccc(O)cc1` as the molecule, how does the AC50 read?
A: 12 µM (active)

Q: `CCCC(O)C(CC)CO` (stereo not given) was tested. Which outcome did it give?
A: inactive

Q: For `Cc1cccc(O)c1`, which outcome is on record?
A: inactive

Q: For `CCOCC(C)O` (stereo not given), which outcome is on record?
A: inactive

Q: Which outcome does the source give for `CN(C)C` here?
A: inactive

Q: For `CC(C)(C)C1CCC(O)CC1` (stereo not given), which outcome is on record?
A: inactive

Q: How did the outcome turn out when `CCC(=O)OC(C)(C)C1CC=C(C)CC1` (stereo not given) was run?
A: inactive

Q: How did the outcome turn out when `CNC(=C[N+](=O)[O-])NCCSCc1ccc(CN(C)C)o1` was run?
A: inactive

Q: For `CCCO`, which outcome is on record?
A: inactive

Q: For `CCCCCCCCCCCCN1CCOCC1`, which AC50 is on record?
A: 50 µM (active)

Q: `CC(=O)OC(C)(C)C` was tested. Which outcome did it give?
A: inactive

Q: For `CCCc1ccc(N)cc1`, which outcome is on record?
A: inactive

Q: Which outcome does the source give for `OCC=Cc1ccccc1` here?
A: inactive

Q: How did the outcome turn out when `CC(=O)Nc1cc(S(=O)(=O)O)cc2cc(S(=O)(=O)O)c(N=Nc3ccccc3)c(O)c12` was run?
A: inactive

Q: `COC(=O)c1ccc(C(=O)OC)cc1` was tested. Which outcome did it give?
A: inactive

Q: With `FC(F)(F)c1ccc(Cl)c(Cl)c1` as the molecule, how does the outcome read?
A: inactive

Q: Which outcome does the source give for `CCCCC/C=C\C=C\C(=O)OCC` here?
A: inactive

Q: `CC(C)C(=O)c1ccccc1` was tested. Which outcome did it give?
A: inactive

Q: `CC(C)N(c1ccccc1)C(C)C` was tested. Which outcome did it give?
A: inactive

Q: `CC(O)CN` (stereo not given) was tested. Which outcome did it give?
A: inactive

Q: For `C=CC(C)CCCC(C)(C)O` (stereo not given), which outcome is on record?
A: inactive

Q: With `CCNC(=S)NCC` as the molecule, how does the outcome read?
A: inactive

Q: With `C=CCCCCCCCCC(=O)OCC` as the molecule, how does the outcome read?
A: inactive

Q: Which AC50 does the source give for `c1ccc(Cc2ccccc2)cc1` here?
A: 50 µM (active)

Q: For `O=C(OCc1ccccc1)c1ccccc1O`, which AC50 is on record?
A: 46 µM (active)

Q: For `CCC(C)COC(=O)CC(C)C` (stereo not given), which outcome is on record?
A: inactive

Q: Which outcome does the source give for `COc1cc(OC)c2ccc(=O)oc2c1` here?
A: inactive

Q: How did the outcome turn out when `CCCCCCCCCOS(=O)(=O)O` was run?
A: inactive

Q: For `CCO[Si](CC)(OCC)OCC`, which outcome is on record?
A: inactive

Q: How did the outcome turn out when `CC(=O)C1C(=O)C=C(C)OC1=O` (stereo not given) was run?
A: inactive

Q: Which outcome does the source give for `CC(=O)CC(=O)N(C)C` here?
A: inactive

Q: For `CN(C)C(=O)Nc1ccccc1`, which outcome is on record?
A: inactive

Q: With `CCCc1ccc(O)cc1` as the molecule, how does the AC50 read?
A: 45.2 µM (active)
